# In the supplement of paper PMC10338343:
# ± gives the standard deviation.
# Test system: EfPiwi piRISC loaded with L1MC piRNA (26 nt)
# Assay: pre-steady-state target cleavage rate (min^-1); auxiliary factor: 500 nM Ephydatia muelleri Gtsf1; guide: L1MC piRNA 5'p-UAACUAAAUACUAUGCAAGCUGUAGG; MIWI and MILI are mouse PIWI proteins and EfPiwi is from a freshwater sponge; tags in brackets are library labels; higher = faster piRNA-guided slicing of the target
# Method in brief: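 Cleave-'n-Seq reactions paired 0.1 nM transcribed, DNA-blocked target RNA library with 1 nM active affinity-purified piRISC holding one synthetic guide, plus or minus 500 nM GTSF1 partner protein, in HEPES–potassium acetate buffer at 33 °C for 0–8 or 0–960 min. After sequencing of uncleaved targets and normalisation to depth and weakly complementary targets, the pre-steady-state cleavage rate was taken from a burst-and-steady-state fit. Three trials were pooled, and k3 was capped at 0.0001 min^-1.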
row,Sequence,pre-steady-state target cleavage rate
1,UCCUGGAACUGCUUGCAAAGUAUUUAGUUA,0.0228 ± 0.008
2,UCCUGGAUGAGCUUGCAUAGUAUUUAGUUC [g2:g21:cont:t1C],0.039 ± 0.01
3,UCCUGCUACUGCUUGCAUAGUAAUUAGUUA,0.00587 ± 0.0019
4,UCCUGGUACAGCUUGCAUAGUAUUUAGUAA,0.0108 ± 0.0041
5,UCCUGCUACAGGUUGCAUAGUUUUUAGUUA,0.00998 ± 0.0028
6,UCCUGGUACAGCUUGCAUAGUAUUCUAGUUA,0.0044 ± 0.003
7,UCCUGGAACAGGUUGCAUAGUAAUUAGUUA,0.0061 ± 0.0024
8,UCCUGGUACAGCUUGCAUAUUAUUUAGUUA,0.00464 ± 0.0037
9,UCCUGGAUGAGCUGCAUAGUAUUUAGUUA,0.00786 ± 0.0028
10,UCCUGGAACAGGUUGCAUAGUUUUUAGUUA,0.00366 ± 0.0018
11,UCCUGCUACACCUAGCAUAGUAUUUAGUUA,0.0171 ± 0.0054
12,UCCUGCUACAGCUUGGCAUAGUAUUUAGUUA,0.00928 ± 0.0031
13,UCCUGCUAGAGCAUGCAUAGUAUUUAGUUA,0.00618 ± 0.0015
14,UCCUGCUUCAGCUUGCAUAGUAUUUACUUA,0.00411 ± 0.0037
15,UCCUCCUACUGCUUGCAUACUAUUUAGUUA,0.0106 ± 0.0044
16,UCCUGGUUGAGCUUGCAUAGUAUUUAGUUA,0.0176 ± 0.0053
17,UCCUGGUACAGGUUGCAUAGUAUUUAGUUA,0.0211 ± 0.0053
18,UCCUGGAUGUGCUUGCAAAGUAUUUAGUUA,0.00905 ± 0.0036
19,UCCUGGAAGAGGUUGCAUAGUAUUUAGUUA,0.00538 ± 0.0032
20,UCCUGGAAUCAGCUUGCAUAGUAUUUAGUUA,0.0198 ± 0.0068
21,UCCUCCUACAGGAAGCAUAGUAUUUAGUUA,0.0159 ± 0.0041
22,UCCUGGAUCAGUCUUGCAUAGUAUUUAGUUA,0.0152 ± 0.0042
23,UCCUGGAACAGCUGUGCAUAGUAUUUAGUUA,0.00999 ± 0.0023
24,UCCUGGAACAGCUUGCAUAGUCUUUAGUUA,0.00979 ± 0.0029
